In PubChem BioAssay (NCI):
The panel holds about 83,000 compounds, 20% with a hit somewhere; the sample as a whole holds those more often.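 Testing used 96-well plates and a 48-hour single-concentration exposure. Example: -40 means 40% of the starting cells died.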 Active and inactive are the calls of the source. Rule for the calls: active = growth percent below 10; inactive = the rest.

Columns and labels:
Assay in all cases: NCI-60 one-dose screen, 48 h (100 = growth as untreated, 0 = no growth, -100 = all killed)
Settings in all cases: 10 µM unless noted
[1] = test system: DU-145 prostate
[2] = test system: K-562 leukemia
[3] = test system: MALME-3M melanoma
[4] = test system: MDA-MB-231 breast
[5] = test system: RXF 393 renal
[6] = test system: SF-268 CNS
[7] = test system: SF-539 CNS
[8] = test system: UACC-257 melanoma
[9] = test system: M14 melanoma
[10] = test system: HCT-15 colon
[11] = test system: HT29 colon
[12] = test system: SNB-75 CNS
[13] = test system: SNB-19 CNS
[14] = test system: U251 CNS
[15] = test system: PC-3 prostate
[16] = test system: SK-MEL-5 melanoma
[17] = test system: UACC-62 melanoma
[18] = test system: LOX IMVI melanoma
[19] = test system: SK-MEL-28 melanoma

Measured: growth

C/C(CC(=O)NNc1ccc([N+](=O)[O-])cc1)=N\Nc1ccc([N+](=O)[O-])cc1
inactive: [1] 62.1% | [2] 12.9% | [3] 93.4% | [4] 47% | [5] 118% | [6] 83.8% | [7] 68.2% | [8] 99.6% | [9] 25.5% | [10] 49.6% | [11] 71.4% | [12] 97.3% | [13] 104% | [14] 78.5% | [15] 54.7% | [16] 59.4% | [18] 70.3% | [19] 114%
active: [17] 9.12%

O=C(C=P(c1ccccc1)(c1ccccc1)c1ccccc1)CCl
inactive: [4] 16.2% | [13] 69.1% | [14] 34.7%
active: [1] -36.5% | [2] -6.42% | [3] -69.7% | [5] -71.1% | [6] -12.2% | [7] -20% | [8] -73.5% | [9] -61.5% | [10] -18.2% | [11] -54.2% | [12] 7.49% | [15] 8.54% | [16] -4.76% | [17] -78.3% | [18] -85.5% | [19] -6.08%

CCCCNCC(O)c1cc2c(Cl)cc(Cl)cc2c2cc(C(F)(F)F)ccc12 (stereo not given)
active: [1] -98% | [2] -69.1% | [3] -60.8% | [4] -74.8% | [5] -94.7% | [6] -80.5% | [7] -81.7% | [8] -72.4% | [9] -86.5% | [10] -60.4% | [11] -84.4% | [12] -87.6% | [13] -71.5% | [14] -95.5% | [15] -89.6% | [16] -35.4% | [17] -84.4% | [18] -77.8% | [19] -88.4%

COc1ccc(-c2nnc(SCC(=O)Nc3ccc(C(=O)/C=C/c4ccc(Cl)cc4)cc3)n2-c2ccccc2)cc1
inactive: [1] 101% | [2] 96.7% | [3] 112% | [4] 79.6% | [5] 106% | [6] 91% | [7] 101% | [8] 115% | [9] 85.9% | [10] 94.7% | [11] 99.2% | [12] 86.5% | [13] 99.6% | [14] 85.8% | [15] 87.9% | [16] 92.1% | [17] 83.7% | [18] 103% | [19] 101%

CCCN(CCC)CC(O)COc1ccccc1C(=O)Nc1ccccc1 (stereo not given)
inactive: [1] 96.8% | [2] 22.3% | [3] 62% | [4] 96.5% | [5] 52.5% | [6] 73.8% | [7] 77.3% | [8] 61.5% | [9] 69.3% | [10] 72.8% | [11] 71.3% | [12] 56.2% | [13] 94.6% | [14] 60.4% | [15] 70.2% | [16] 53.3% | [17] 48.1% | [18] 56.8% | [19] 65.2%

O=C1Nc2ccccc2/C1=C/c1c[nH]c2ccccc12
inactive: [1] 98.1% | [2] 82.8% | [3] 88.1% | [4] 71.7% | [5] 90.9% | [6] 87.8% | [7] 80.6% | [8] 89.2% | [9] 91.8% | [10] 63.9% | [11] 100% | [12] 62.1% | [13] 83.8% | [14] 76.2% | [15] 72.3% | [16] 94.2% | [17] 81.8% | [18] 75.2% | [19] 101%

COc1cc2c(cc1OC)C(=O)C(Br)CC2 (stereo not given)
active: [3] 3.69% | [18] -0.506%
inactive: [1] 31.5% | [2] 16.5% | [4] 42.6% | [5] 40.8% | [6] 64.6% | [7] 68.2% | [8] 56.7% | [9] 32% | [10] 17.5% | [11] 24.1% | [12] 53% | [13] 85.3% | [14] 54% | [15] 31.2% | [16] 53.2% | [17] 33% | [19] 67.7%

COc1cc(/C=C/C(=O)c2ccc(NC(=O)CSc3nnc(-c4ccc(Cl)cc4)n3-c3ccccc3)cc2)cc(OC)c1OC
inactive: [1] 80% | [2] 44.3% | [3] 101% | [4] 54.9% | [5] 55.5% | [6] 77.6% | [7] 91.3% | [8] 73.6% | [9] 76.1% | [10] 49.8% | [11] 74.8% | [12] 62.4% | [13] 76.4% | [14] 69.7% | [15] 69.7% | [16] 55.8% | [17] 68.5% | [18] 73.9% | [19] 97.1%

CCCCCCCCCCCCCC(=S)NCCCC[C@H](NC(=O)OCc1ccccc1)C(=O)Nc1ccccc1
inactive: [1] 52.4% | [2] 17.1% | [3] 83.6% | [4] 17.5% | [5] 69.1% | [6] 43.3% | [7] 75.3% | [8] 69.1% | [9] 37.3% | [10] 32.6% | [11] 45.1% | [12] 55.4% | [13] 45.8% | [14] 28.7% | [15] 25.7% | [16] 68.6% | [17] 43.1% | [18] 42.2% | [19] 72.2%

CCN(CC)CCCC(C)N/C(c1cccc(OC)c1)=c1\c(=O)[nH]n(-c2c3ccccc3nc3ccccc23)c(=O)\c1=C(/NC(C)CCCN(CC)CC)c1cccc(OC)c1 (stereo not given)
active: [1] -13.5% | [2] -22.1% | [3] -93.9% | [4] -51.9% | [5] -78.3% | [6] -48.8% | [7] -91.5% | [8] -95.5% | [9] -80% | [10] 2.74% | [11] -68% | [12] -22.5% | [14] -73% | [15] -57.7% | [16] -98.9% | [17] -77.9% | [18] -66.1% | [19] -96%
inactive: [13] 13%

Nc1n[nH]c2ccc([C@@H]3Nc4c(F)cc5[nH]ncc5c4[C@H]4C5CCC(C5)[C@@H]34)cc12 (stereo not given in full)
inactive: [2] 13.9% | [3] 32.7% | [6] 36.1% | [8] 62.1% | [10] 19.8% | [11] 11.7% | [13] 27.9% | [14] 14.3% | [15] 22.8% | [17] 38.1% | [18] 20.3% | [19] 49.2%
active: [1] 3.59% | [4] 4.87% | [5] -0.647% | [7] -39% | [9] 9.46% | [12] 7.8% | [16] 4.3%

CCN(CC)Cc1cc(Nc2ccnc3cc(Cl)ccc23)cc(-c2ccc(Cl)cc2)c1O
inactive: [1] 26.1% | [2] 18.8% | [4] 48.7% | [5] 46.4% | [8] 10.5% | [9] 10.2% | [10] 25.2% | [11] 22.7% | [13] 32.8% | [15] 25.2% | [17] 60.8% | [19] 46%
active: [3] 10% | [6] 8.65% | [7] -25.6% | [12] -35.9% | [14] 0.662% | [16] -49.6% | [18] 0.179%

CC1C2CCC(C2)C1COCCOCCO (stereo not given)
inactive: [1] 114% | [2] 109% | [3] 107% | [4] 113% | [5] 116% | [6] 112% | [7] 96.7% | [8] 87.8% | [9] 112% | [10] 98.3% | [11] 102% | [12] 109% | [13] 123% | [14] 91.9% | [15] 101% | [16] 106% | [17] 104% | [18] 94.9% | [19] 109%

O=C1C2=C(C(=O)c3c(O)ccc(O)c31)N(c1ccc(N3CCOCC3)nc1)Cc1ccccc1O2
active: [1] -98% | [2] -17.5% | [3] -91.6% | [4] -89.6% | [5] -92.1% | [6] -42.5% | [7] -72.1% | [8] -92% | [9] -89.3% | [10] -77.4% | [11] -47.7% | [12] -19.8% | [14] 0.735% | [15] 1.08% | [16] -75% | [17] -66.7% | [18] -66.8% | [19] -77%
inactive: [13] 12.2%

C#CC[C@@H]1C[C@]2(C)[C@H]3CC[C@@H]4[C@H]5C(C(=C)C)CC[C@]5(C(=O)NCCCCN)CC[C@@]4(C)[C@]3(C)CC[C@H]2C(C)(C)[C@H]1OC(C)=O (stereo not given in full)
active: [1] -77.8% | [2] -9.82% | [4] -81.2% | [5] -89.2% | [7] -82.9% | [9] -58.5% | [10] -66.1% | [11] -61.3% | [12] -97.3% | [13] -56.7% | [14] -86.6% | [15] 6.29% | [17] -36.1% | [18] -83.4%
inactive: [3] 46.6% | [6] 91.6% | [8] 85.9% | [16] 89.9% | [19] 67.9%
